Assays:
Assay type in all cases: functional
[1] = tested on: Plasmodium falciparum; assay: GSK_TCMDC: Inhibition of Plasmodium falciparum 3D7 in whole red blood cells, using parasite LDH activity as an index of growth. Test compounds present at 2uM
[2] = tested on: Plasmodium falciparum; assay: GSK_TCMDC: Inhibition of Plasmodium falciparum Dd2 in whole red blood cells, using parasite LDH activity as an index of growth. Test compounds present at 2uM
[3] = tested on: HepG2; assay: GSK_TCMDC: Percent inhibition of human HepG2 cell line. Test compounds present at 10uM.

Row | Compound | Inhibition [1] | Inhibition [2] | Inhibition [3]
1 | O=C(/C=C/c1ccc(Cl)c(Cl)c1)NCCCCCN1CCC(NC(=O)Nc2cc(F)cc(F)c2)CC1 | 100% | 6% | 80%
2 | Cc1ccc(NC(=O)c2ccc3nccnc3c2)cc1OC1CCN(Cc2ccc(F)cc2)CC1.O=C(O)C(F)(F)F | 87% | 24% | 16%
3 | COc1ccc(CNCc2cccc(-c3ccc(-c4nc5ccccc5[nH]4)cc3)c2)cc1.O=C(O)C(F)(F)F | 100% | 60% | 22%
4 | O=S(=O)(c1cccc2cccnc12)N1CCN(C2CCCCC2)CC1 | 96% | 10% | 15%
5 | CCNc1cc(C(=O)N[C@@H](Cc2ccccc2)[C@H](O)CN[C@@H]2CCc3ccccc32)cc(N2CCCC2=O)c1 | 92% | 93% | 0%
6 | COc1ccc(-n2cc(CNCCCn3ccnc3)c(-c3cccc(F)c3)n2)cc1 | 98% | 17% | 21%
7 | CCOc1ccc2c(=NN=Cc3cc(OC)c(OC)c(OC)c3)cc(C)[nH]c2c1 | 100% | 99% | 18%
8 | COc1ccc2nccc([C@@H](O)CN3CCC(NCCOc4c(C)cccc4F)CC3)c2c1.O=C(O)C(=O)O | 100% | 95% | 4%
9 | O=C(NC1CC1)c1cnc(N2CCC(Cc3ccccc3)CC2)c(Cl)c1.O=C(O)C(F)(F)F | 96% | 96% | 10%
10 | FC(F)(F)c1ccc2[nH]c(-c3ccc(-c4cccc(CNCc5cnn(-c6ccccc6)n5)c4)cc3)nc2c1.O=C(O)C(F)(F)F | 99% | 83% | 19%
11 | CN(CCN1CCC(c2c[nH]c3ccccc23)CC1)C(=O)OCCCCCNC(=O)/C=C/c1ccc(Cl)c(Cl)c1 | 95% | 44% | 39%
12 | COc1ccc2nccc(NC(=O)C3CCC(NCc4cnc(SC)c([N+](=O)[O-])c4)CC3)c2n1.Cl (stereo not given) | 89% | 44% | 8%
13 | Cl.N=C(N)NN=Cc1c2ccccc2c(Cl)c2ccc(Cl)cc12 | 98% | 89% | 97%
14 | O=C(CCN1C(=O)c2ccccc2C1=O)N1CCN(CC=Cc2ccccc2)CC1 | 87% | 3% | 10%
15 | CCN1CCN(CCCNc2c3ccc(Cl)cc3nc3ccc(O)cc23)CC1 | 100% | 1% | 32%
16 | COc1ccccc1-c1ccc(C(=O)NCC2CCCN(Cc3cccc(C(F)(F)F)c3)C2)s1.O=C(O)C(F)(F)F (stereo not given) | 81% | 37% | 18%
17 | O=C(O)C(F)(F)F.c1cncc(CCNCc2ccc(-c3cccc(-c4nc5ccccc5[nH]4)c3)cc2)c1 | 100% | 99% | 39%
18 | Cn1c(Nc2cc(C(C)(C)C)on2)nc2cc(Nc3ccnc(Nc4ccc(CS(C)(=O)=O)cc4)n3)ccc21 | 100% | 68% | 37%
19 | COc1ccc(CCN2CCC(NCc3cccc(N(C)C)c3)CC2)cc1 | 98% | 7% | 18%
20 | CC(C)Nc1nc(NCCc2c[nH]cn2)nc(NCc2ccc(Cl)c(Cl)c2)n1 | 88% | 0% | 0%
